This is an account of results in PubChem BioAssay (NCI).

Compounds without any hit were thinned out: in the full panel of roughly 83,000, 20% have a hit.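 Percent growth is the endpoint: 0 to 100 indicates growth inhibition (40 means 60% inhibition), 0 means no net growth, and negative values indicate cell death.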 The source made the active and inactive calls.

The test system of this assay is LOX IMVI melanoma. Description: NCI-60 one-dose screen, 48 h (100 = growth as untreated, 0 = no growth, -100 = all killed). As to conditions: 10 µM unless noted. As for the experimental part: Growth inhibition of the LOX IMVI human tumor cell line is measured as a screen for anti-cancer activity. Cells are grown in 96 well plates and exposed to the test compound for 48 hours. Compounds are tested at a single concentration, which is 10^-5 M for most compounds. The reported endpoint is percent growth (GI% or GIPRCNT), where numbers from 0 - 100% represent growth inhibition, and numbers from -100% - 0 represent cell death. For example, a value of 40 represents 60% growth inhibition. A value of 0 means no net growth occurred over the course of the experiment. A value of -40 indicates 40% of cells at the beginning of the experiment died by the end of the experiment. A value of -100 means all cells are dead at the end of the experiment.
NCI-60 Human Tumor Cell Lines Screen was performed using the standard one-dose NCI protocol, which is described in more detail at https://dtp.cancer.gov/discovery_development/nci-60/default.htm.
Compounds with GIPRCNT values below 10 were considered active. Activity score was based on GIPRCNT using the following formula: […]
Score is 0 for GIPRCNT values of 100 or above, 50 for GIPRCNT values of 0, and 100 for GIPRCNT values of -100.
With `COc1ccc(C(=O)N=Nc2c(O)n(C)c3ccccc23)cc1`, the growth is 81.8% (inactive).

Turning to `O=c1ccc(N=Nc2ccccc2)ccc1Cl`, the growth was -77.1% (active).

Consider `COc1ccc(CNC(=O)[C@H](O)[C@@H](N)Cc2ccccc2)cc1`, for which the growth was 97.6% (inactive).

With `O=c1c2cc(F)ccc2sc2c(NCCCNCCO)nc3ccc(F)cc3c12`, the growth was -76.7% (active).

As for `O=C1CCC/C=C\C[C@H]2C=CC(=O)/C2=C/C[C@H](CCc2cccc(C(F)(F)F)c2)O1`, the growth is -72.6% (active).

`COc1cc(/C=C/c2ccccc2)cc(OC)c1`: the growth is 84.8% (inactive).

With `CN(C)CCN1CCN(c2ncccc2C2Nc3ccccc3-n3cccc32)CC1` (stereo not given), the growth is 99.9% (inactive).

In the case of `O=C1CCC(C(=O)NCCNCCNC(=O)C2CCC(=O)N2)N1` (stereo not given), the growth is 96.5% (inactive).

In the case of `c1cc(NCCc2ccncc2)nc(-n2cnc3ccccc32)c1`, the growth is 79.4% (inactive).

As to `c1ccc(-c2nc3nonc3nc2-c2ccccc2)cc1`, the growth is 56% (inactive).

Consider `C=C1C(=O)O[C@H]2[C@H]1CC/C(COC(=O)NCCOCCOCC(=O)Nc1ccc(OC)c(C(N)=O)c1O)=C\CC[C@@]1(C)O[C@@H]21`, for which the growth is 57.2% (inactive).

As for `COC(=O)/C=C1\S/C(=N\Nc2ccc([N+](=O)[O-])cc2[N+](=O)[O-])N(C2CCCCC2)C1=O`, the growth was 72.4% (inactive).

With `Cc1cc(=O)[nH]c(=O)n1Cc1cn(-c2c3ccccc3nc3ccccc23)nn1`, the growth was 15.2% (inactive).

Regarding `Cc1nn(-c2ccccc2)c(-n2ccnc2)c1/C=N/Nc1nc(-c2ccc(F)cc2)cs1`, the growth was 83.7% (inactive).

`O=C1/C(=C/c2ccccc2[N+](=O)[O-])Oc2ccc(O)c(O)c21`: the growth is 14.3% (inactive).

In the case of `CCc1cccc2c3c(sc12)C(c1ccc(F)cc1)C(C#N)=C(N)O3` (stereo not given), the growth was 14.6% (inactive).

In the case of `CCCCn1c(-c2ccc(-c3nc(-c4ccc(Cl)cc4)no3)cc2)nc(-c2ccccc2)c1-c1ccccc1`, the growth is 31.3% (inactive).

`CN1CCN(c2ccc(-c3cc4c(Nc5ccc(F)c(Cl)c5)ncnn4c3)cc2)CC1`: the growth was -53.6% (active).

In the case of `Cc1ccc(-c2nc(N3CCN(CC(=O)Nc4ccc(Cl)cc4)CC3)c3ccccc3n2)cc1`, the growth was 97.4% (inactive).

Consider `COc1ccc(CN2c3ccccc3Sc3ccccc32)c(F)c1`, for which the growth is 52.7% (inactive).

`Cc1cc(O)c(C2=NN(c3ccc(S(N)(=O)=O)cc3)C(c3ccccc3O)C2)cc1Cl` (stereo not given): the growth is -89.6% (active).

Regarding `CNC(=O)c1cc(-n2ccc3cc(NC(=O)c4ccc(N5CCOCC5)c(C(F)(F)F)c4)ccc32)ccn1`, the growth is 36.1% (inactive).

In the case of `c1ccc2c(c1)Nc1ccncc1S2`, the growth was 85.8% (inactive).

As for `CCOC(=O)/C(C#N)=C\Nc1ccc2ncnc(Nc3ccc(Cl)cc3Cl)c2c1`, the growth is 87.4% (inactive).

Turning to `CCOc1ccc2nc(SCc3nc4n(n3)S(=O)(=O)c3ccccc3N4C)sc2c1`, the growth is 19.8% (inactive).

On to `COc1cc(/C=N/NC(=O)c2ccc(C)nc2)cc(OC)c1OC`, for which the growth was 94.8% (inactive).

Consider `CNc1nc2c(s1)C(c1cc(F)ccc1F)CC(=O)N2` (stereo not given), for which the growth is 73.4% (inactive).

Consider `CCCCn1c(=O)c(-c2cc(-c3ccc(Cl)cc3)nc(-c3ccc(Cl)cc3)c2)cc2cc(C)ccc21`, for which the growth was 98.5% (inactive).

On to `N#Cc1c(-c2ccccc2)nc(SCC(=O)Nc2nc(-c3ccc(Cl)cc3)cs2)[nH]c1=O`, for which the growth is 100% (inactive).

For `COc1ccc(C(Cc2ccccc2)NCCN2CCOCC2)cc1` (stereo not given), the growth is 91.4% (inactive).

As for `CCn1cnc2c1c(=O)[nH]c(=O)n2CC1CCC(CNS(=O)(=O)c2ccc(OC3CCOCC3)c(F)c2)CC1` (stereo not given), the growth was 38.4% (inactive).

Consider `CCCCCCCCCCCCCCCCCCOc1ccc(CC(=O)OCC[N+]2(C)CCCCC2)cc1`, for which the growth was 94.7% (inactive).

For the compound `Cc1ccc(C(C)C)cc1C(=O)C[n+]1ccccc1`, the growth was 100% (inactive).

Consider `Oc1ccc(CCl)c2cccnc12`, for which the growth was 55% (inactive).

`CC/C=C\C[C@@H](O)C/C=C1/C(=O)C=C[C@H]1C/C=C\CCCC(=O)OC`: the growth is -69% (active).

`COc1ccc(-c2cc(-c3cc(OC)c(OC)c(OC)c3)nc(N3CCOCC3)c2C#N)cc1`: the growth was 74.7% (inactive).

For `COc1cc(/C=C/C(=O)/C=C/c2cc(OC)c3c(c2OC)OCO3)c(OC)c2c1OCO2`, the growth is 32.9% (inactive).

`O=[N+]([O-])c1ccc(Oc2nc(Nc3ccc(O[C@H]4CO[C@H]5[C@@H]4OC[C@@H]5O)c(Cl)c3)ncc2F)c(Cl)c1`: the growth was 16.7% (inactive).

On to `C/C(=C(/c1ccccc1)c1ccc(N2C(=O)c3cccc4c(N5CCN(C)CC5)ccc(c34)C2=O)cc1)c1ccccc1`, for which the growth is 24.6% (inactive).

On to `NCCCNc1nc2ccccc2c2c(=O)c3cc(F)cc(Cl)c3sc12`, for which the growth is 79.4% (inactive).
